sEH act: soluble epoxide hydrolase (human) activation | activation, % at 2 µM | AID 717 | 91,000 compounds, 0.04% hits | purified human sEH enzymatic activity, activator screen; in the data active = activation above about 37%
CYP2C19 inh: inhibitors of human CYP2C19; AID 778; inhibition, % at 5 µM; 96,000 compounds, 21% hits; CYP2C19 Supersomes, luciferin-H EGE luminescence, 30 min;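 active = CYP2C19 inhibition above a set limit at 5 µM in the primary screen, cut at about 50% in these data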;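 also: plate controls were negative control wells for no effect and 2.5 mM tranylcypromine positive control for full effect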
sEH inh: blocks human soluble epoxide hydrolase activity; P34913; recombinant human sEH enzymatic activity assay; inhibition, % at 2 µM; 91,000 compounds, 0.34% hits; in the data active = inhibition above about 80%
CYP2C9 inh: blocks human cytochrome P450 2C9. inhibition, % at 5 µM. CYP2C9 Supersomes, luciferin-H conversion, luminescence. 96,000 compounds, 20% hits. AID 777;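 active = blocking of liver enzyme CYP2C9 beyond about 50% at 5 µM, limit read from the data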
Target sequence (P11712 whole entry, looked up): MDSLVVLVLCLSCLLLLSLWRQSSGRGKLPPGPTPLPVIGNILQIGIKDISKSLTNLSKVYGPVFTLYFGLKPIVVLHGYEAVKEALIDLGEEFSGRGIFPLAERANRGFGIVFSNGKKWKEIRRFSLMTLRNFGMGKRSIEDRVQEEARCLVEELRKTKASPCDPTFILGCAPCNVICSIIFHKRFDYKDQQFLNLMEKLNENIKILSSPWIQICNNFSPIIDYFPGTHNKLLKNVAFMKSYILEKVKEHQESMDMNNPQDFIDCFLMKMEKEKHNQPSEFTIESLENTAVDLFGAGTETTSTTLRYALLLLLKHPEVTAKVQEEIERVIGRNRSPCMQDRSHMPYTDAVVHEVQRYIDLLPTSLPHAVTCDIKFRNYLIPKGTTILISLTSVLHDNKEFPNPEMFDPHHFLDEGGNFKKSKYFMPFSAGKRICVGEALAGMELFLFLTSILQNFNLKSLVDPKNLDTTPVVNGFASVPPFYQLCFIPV
CYP2C19 act: increases human CYP2C19 enzyme activity; P33261; recombinant CYP2C19, luciferin-H EGE luminescence; hits give high values; 0 = fully inhibited enzyme, 1 = untreated enzyme; activation factor at 5 µM; 96,000 tested, under 10 active; AID 1025;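 active = activation factor of at least 2 at 5 µM in the primary screen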;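 also: 0 = wells with 2.5 mM tranylcypromine and 1 = vehicle-only wells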
CYP2C9 activ: CYP2C9 (human) activation | 96,000 compounds, 1.4% hits | AID 1024 | recombinant CYP2C9, luciferin-H conversion, luminescence; hits give high values; factor 1 = untreated enzyme, 0 = blocked | P11712 | activation factor at 5 µM;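 active = activation factor of 2 or more for CYP2C9 at a 5 µM dose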;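 also: 0 = sulfaphenazole-blocked wells and 1 = vehicle-only wells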
Numbers without * were called inactive; . = no result shown. In the library only some 27% were active in any assay of this set; here they are far more common.

SMILES	sEH act	CYP2C19 inh	sEH inh	CYP2C9 inh	CYP2C19 act	CYP2C9 activ
O=C(CSCc1ccc(F)cc1)Nc1ccccc1	-4.2	94.3*	3.2	-56.1	0.1	1.6
COC(=O)C(C)Sc1nc(-c2ccc(OC)cc2)nc2c1c(=O)n(C)c(=O)n2C (stereo unspecified)	-6.2	.	7.2	.	.	.
Cc1onc(-c2ccccc2Cl)c1C(=O)Nc1c(C)n(C)n(-c2ccccc2)c1=O	.	0.2	.	-3.4	1	1
O=c1c2ccccc2nc(SCc2cc(=O)n3ccsc3n2)n1CCCO	18.0	24.9	-20.4	38.3	0.8	0.6
Clc1ccc(C2CC(c3ccccc3)Nc3ncnn32)cc1 (stereo unspecified)	.	75.3*	.	32.4	0.2	0.7
CS(=O)(=O)N(CCc1ccccc1)CC(=O)NCc1ccncc1	-10.1	99.8*	8.3	98.6*	0	0
Cc1ccc(CC(=O)Nc2nc3c(s2)CCCC3)cc1	-11.1	42.1	11.4	87.4*	0.6	0.1
CC(/C=N/n1c(-c2ccccc2)n[nH]c1=S)=C\c1ccco1	-5.0	-3.2	4.0	11.7	1	0.9
Cc1ccc(S(=O)(=O)N(CC(=O)Nc2cccc(N(C)S(C)(=O)=O)c2)c2ccc(Cl)c(Cl)c2)cc1	9.0	79.8*	-8.9	100.1*	0.2	0
Cc1ccccc1C1CC(c2ccccc2)Nc2ncnn21 (stereo unspecified)	5.2	36.4	-6.3	10.1	0.6	0.9
Nc1nc(CN2CCN(Cc3ccccc3)CC2)nc(Nc2ccc3c(c2)OCCO3)n1	-14.7	9.3	17.2	14.6	0.9	0.9
O/N=C/c1ccccc1Oc1ccccc1	1.0	73.1*	1.0	45.4	0.3	0.5
COCc1c(C(=O)OCC(=O)N2c3ccccc3CC2C)oc2ccccc12 (stereo unspecified)	7.3	52.9*	-6.7	-7.9	0.5	1.1
CC(C)C(=O)Nc1cccc2nsnc12	10.6	9.0	-10.9	7.3	0.9	0.9
COc1ccc(CNC(=O)CSc2nnnn2-c2ccc(O)cc2)cc1	.	89.3*	.	-23.3	0.1	1.2
CCC(C)NC(=O)CC1Oc2ccc(Cl)cc2NC1=O (stereo unspecified)	3.7	4.6	-3.0	-21.1	1	1.2
CC(/C=N/NC(=O)C(O)c1ccccc1)=C\c1ccccc1 (stereo unspecified)	8.0	22.5	-3.6	33.2	0.8	0.7
O=C1c2ccccc2C(Nc2ccc(S(=O)(=O)N3CCCCC3)cc2)N1Cc1ccco1 (stereo unspecified)	-16.2	35.5	16.8	89.8*	0.6	0.1
Cc1nnc(SCC(=O)Nc2c(Cl)cccc2Cl)[nH]c1=O	10.5	-6.0	-11.6	62.0*	1.1	0.4
COc1ccc(-n2cnnc2SCc2cnc(-c3ccccc3)s2)cc1	4.6	66.0*	-6.9	24.7	0.3	0.8
COc1ccc(NC(=O)N2CCN(c3cccc(C(F)(F)F)c3)CC2)cc1OC	-0.6	-4.4	1.8	-37.0	1	1.4
COc1cc(CNCc2cccs2)ccc1OCc1cccs1	12.9	50.0*	-9.5	15.5	0.5	0.8
O=C(Cc1cccs1)Nc1ccc(-c2nnc(-c3ccccc3)o2)cc1	2.0	.	0.7	.	.	.
COc1ccc(OC)c(N(CC(=O)N2CCN(c3cc(Cl)ccc3C)CC2)S(C)(=O)=O)c1	-6.8	19.3	10.2	-20.4	0.8	1.2
Cc1nc(-c2ccccc2)sc1-c1nc(-c2cccs2)ncc1S(=O)(=O)c1ccccc1	.	17.2	.	62.2*	0.8	0.4
SMILES	sEH act	CYP2C19 inh	sEH inh	CYP2C9 inh	CYP2C19 act	CYP2C9 activ
Cc1onc(-c2ccccc2Cl)c1C(=O)N1CCCc2ccccc21	-4.9	68.4*	6.3	16.5	0.3	0.8
C/C(=N\n1nnnc1Nc1ccccc1)c1ccc(N)cc1	-2.2	27.0	2.2	20.7	0.7	0.8
COc1ccc(-c2nsc(C(=O)N(c3ccc(F)cc3)C(C(=O)NC3CCCC3)c3ccc(OC)cc3)c2N)cc1 (stereo unspecified)	.	-6.5	.	9.7	1.1	0.9
Cc1cccc(NC(=O)c2sc(Cl)nc2-c2ccccc2)c1	-2.0	91.0*	3.8	54.1*	0.1	0.5
COc1cc(/C=C(/C#N)c2nc3ccccc3[nH]2)ccc1OCC(=O)Nc1ccccc1C(C)C	-7.7	38.2	11.4	59.5*	0.6	0.4
CC(C)CC(=O)Nc1ccccc1N1CCOCC1	-15.1	13.6	16.8	4.4	0.9	1

Screens deposited in PubChem BioAssay by several laboratories.
